Screens deposited in PubChem BioAssay by National Center for Advancing Translational Sciences (NCATS).
A selection: hits, their analogues and other compounds. The true share with any hit is near 2.4%.
D2 PAM-1: potentiates the human D2 dopamine receptor allosterically | potentiation, % (no concentration beside the values) | 360,000 compounds, 0.23% hits | AID 624464 | DiscoveRx D2 beta-arrestin cells, luminescence, 90 min; 100% = 57 uM dopamine signal; in the data active = potentiation above about 50%
Target sequence (P14416 whole entry, looked up): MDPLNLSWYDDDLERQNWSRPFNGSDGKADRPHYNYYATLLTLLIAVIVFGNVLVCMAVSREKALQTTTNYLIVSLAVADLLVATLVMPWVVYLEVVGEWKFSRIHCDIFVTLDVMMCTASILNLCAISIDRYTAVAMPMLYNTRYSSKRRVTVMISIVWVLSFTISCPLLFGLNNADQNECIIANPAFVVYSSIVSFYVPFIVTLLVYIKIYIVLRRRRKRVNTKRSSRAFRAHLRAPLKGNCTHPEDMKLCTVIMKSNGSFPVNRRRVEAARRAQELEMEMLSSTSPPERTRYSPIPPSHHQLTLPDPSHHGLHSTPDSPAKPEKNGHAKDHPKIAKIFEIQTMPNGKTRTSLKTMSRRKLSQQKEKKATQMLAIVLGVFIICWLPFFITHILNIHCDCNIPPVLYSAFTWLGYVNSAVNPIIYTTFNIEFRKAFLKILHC
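PathHunter D2 cells, attached overnight at 37 deg C, received compound in DMSO plus dopamine at EC20 (50 nM final) for 90 min at 37 deg C. Beta-arrestin recruitment was read as luminescence after 1 h with detection reagent at ambient temperature.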
D2 PAM-2: positive allosteric modulators of human D2 dopamine receptor; P14416; HEK293 T-REx D2, calcium flux, EC20 dopamine potentiation; potentiation, % at 10 µM; 340,000 compounds, 0.34% hits; AID 485347;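 active = potentiation over 3 SD above the plate norm, cut at about 30% in these data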
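Potentiation of an EC20 dopamine calcium response measured kinetically over 180 s, after a preceding 180 s compound-only read flagging agonists. Cells: inducible Hek293 Trex D2 line, 4000/well, cultured overnight at 30 C before dye loading.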
D2 antagonist: antagonists of human D2 dopamine receptor | 340,000 compounds, 2% hits | HEK293 TREx D2 cells, calcium flux, dopamine EC80 | inhibition, % at 10 µM | P14416; in the data active = inhibition above about 30%; inactive = below that, where a call was filed
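Inhibition of EC80 dopamine-driven calcium flux, recorded kinetically, defines activity here; cells are a tetracycline-induced HEK293 T-REx line expressing force-coupled D2.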
D2 ag-1: agonists of human D2 dopamine receptor (beta-arrestin) | AID 624465 | DiscoveRx PathHunter D2 beta-arrestin, luminescence, 90 min; 100% = 57 uM dopamine signal | P14416 | 360,000 compounds, 0.084% hits | activation, % (concentration not given with the values); in the data active = activation above about 40%
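Agonist mode: compounds alone added to overnight-plated D2 PathHunter cells for 90 min at 37 C, with 57 uM final dopamine (EC100) defining full response. Beta-arrestin recruitment detected by chemiluminescent reagent, read after 1 h at ambient temperature.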
D2 ag-2: activates the human D2 dopamine receptor; HEK293 T-REx D2 cells, calcium flux agonist mode; activation, % at 2 µM; 340,000 compounds, 0.53% hits;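 active = activation over 3 SD above normal in the single-dose calcium agonist read, cut at about 30% in these data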
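Agonism is scored from calcium flux in a force-coupled, inducible HEK293 cell line expressing D2, read kinetically for 180 s after compound addition against dopamine controls.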
Numbers stand for hits; 0 = inactive; ? = inconclusive; - = no result shown.

SMILES	D2 PAM-1	D2 PAM-2	D2 antagonist	D2 ag-1	D2 ag-2
Clc1ccc2c(c1)C(N1CCNCC1)Cc1ccccc1S2 (stereo not drawn)	0	0	99	0	0
CCOc1ccc2[nH]c(=O)c(CN(CCO)Cc3nnnn3CCc3ccccc3)cc2c1	0	0	39	0	0
CCOC(=O)C1CCCN(CC(=O)Nc2c(C(=O)OC)[nH]c3ccccc23)C1 (stereo not drawn)	0	-	-	0	-
CCCCN1CCNC[C@@H]1Cc1ccccc1	0	0	0	0	0
CC1C(=O)N2CCCc3cc(S(=O)(=O)NCCc4ccccc4)cc1c32 (stereo not drawn)	0	42.9	0	0	0
CCN1CCN(C(=O)Nc2ccc(OC)cc2OC)CC1	0	0	49	0	0
c1ccc2oc(-c3csc(N4CCOCC4)n3)cc2c1	0	31	0	0	0
COc1ccc(NS(=O)(=O)c2cccc(C(=O)NC3CCN(Cc4ccccc4)CC3)c2)cc1	0	0	0	0	0
CC(C)=C(C#N)c1nc2ccccc2s1	0	0	0	0	0
Cc1cccc(CNC(=O)CCCN2C(=O)c3cccnc3Oc3ccccc32)c1	-	0	-	-	0
CCOC(=O)c1c(-c2ccc(OC)cc2)csc1NC(=O)CNCc1ccco1	0	0	0	0	0
COc1ccc(N=Nc2nc3cc(Br)c(Br)cc3n2C)c(OC)c1	0	0	0	0	33
O=C(COC(=O)COc1ccccc1)Nc1ccc(Br)cc1F	0	-	-	0	-
Cc1nn(C(=O)Cn2ccc([N+](=O)[O-])n2)c(C)c1Br	0	31	0	0	0
Cc1cc(C)c2ccc(C)[n+]([O-])c2c1O	0	0	37	0	0
COc1ccc(S(=O)(=O)N2CC(=O)Nc3ccccc32)cc1Cl	0	60	0	0	0
Cn1c(SCc2ccccc2)nnc1-c1cnccn1	0	0	37	0	0
COc1ccc(CN(C(=O)c2ccccc2F)C2CCS(=O)(=O)C2)cc1 (stereo not drawn)	-	0	-	-	-
COc1ccc(-c2noc(CN(C)S(=O)(=O)c3c(C)cc(C)cc3C)n2)cc1OC	-	0	-	-	0
COCc1ccc(CN2CCC(C(=O)Nc3cccc(-c4cccc(Cl)c4)c3)CC2)o1	0	0	34	0	0
COC(=O)c1ccccc1NC(=O)c1cc(C)nc2c1c(C)nn2-c1ccc(C)cc1	-	0	-	-	0
COc1cc(C(=O)NCc2ccc(OCCN(C)C)cc2)cc(OC)c1OC	0	0	72.2	0	0
O=C(NCCc1ccc(Cl)cc1)c1nnc(Cc2ccc(Cl)cc2Cl)o1	-	0	-	-	0
OC1CCN(C(=S)NCCc2ccccc2)CC1	0	0	0	0	0
CN(Cc1ccccc1)C(=C(Cl)Cl)/C(=C1/NCCN1C)[N+](=O)[O-]	0	0	0	0	0
SMILES	D2 PAM-1	D2 PAM-2	D2 antagonist	D2 ag-1	D2 ag-2
CCCCC1CCC(C(=O)Nc2ccccc2N2CCOCC2)CC1 (stereo not drawn)	0	0	33	0	0
Cc1ccc(-n2ncc3c(NC4CCCCC4)ncnc32)cc1	-	0	-	-	0
O=C(CSc1nnc(-c2cccc(F)c2)o1)N1CCCC1	0	0	32.2	0	0
Nc1ncnc2c1ncn2[C@@H]1O[C@H](C(=O)N[C@H]2c3ccccc3C[C@H]2OC=O)[C@@H](O)[C@H]1O	0	-	-	0	-
Cc1ncoc1C(=O)N1CCc2c([nH]c3ccccc23)C1C1CCCCC1 (stereo not drawn)	0	0	0	0	0
CCC(=O)Nc1ccc(NC(=O)c2ccccc2)nc1	0	0	32	0	0
COCCn1c(SCC(=O)NC(C)c2ccc(F)cc2)nc2ccccc21 (stereo not drawn)	0	33.9	0	0	0
CCOc1ccc(NC(=O)CSc2nc3ccccc3c(=O)n2CCC(=O)NC2CCCCC2)cc1	-	0	-	-	0
COc1cc(/C=C(/C#N)c2nc3ccccc3[nH]2)ccc1OCC(=O)Nc1ccccc1C(C)C	0	0	32	0	0
Cc1cc(CN2CCN(c3cccc(C)c3C)CC2)cs1	-	0	-	-	0
CSc1nc2sc3c(c2c(=O)n1-c1ccc(F)c(Cl)c1)CCN(C(C)=O)C3	-	0	-	-	0
CC1CCN(C(=O)c2ccc3c(c2)N(Cc2ccccc2)C(=O)c2ccccc2S3(=O)=O)CC1	-	0	-	-	0
O=C(CN1C(=O)S/C(=C\c2ccc(F)cc2)C1=O)NC1C=CS(=O)(=O)C1 (stereo not drawn)	0	0	0	0	0
Cc1ccc(NC(=O)CNC2CCCCC2)cc1Cl	0	0	30	0	0
Cn1nc(-c2ccc(OCC(=O)Nc3cccc(C(F)(F)F)c3)cc2)c2ccccc2c1=O	-	0	-	-	0
O=c1c(Cc2ccc(F)cc2)c(O)ccn1Cc1ccc(Cl)cc1Cl	0	0	44.2	0	0
CCOCc1nnc(NC(=O)c2ccc(OC)cc2)s1	0	0	33	0	0
CC(C)NC(=O)c1ccc(NC(=O)CC2SC(N3CCCC3)=NC2=O)cc1 (stereo not drawn)	0	0	0	0	0
Cc1ccc(C(NC(N)=O)c2ccccc2)cc1 (stereo not drawn)	0	0	39.8	0	0
Cc1nc(-c2ccc(F)cc2)c(CC(=O)N2CCN(S(=O)(=O)c3cccc(Cl)c3)CC2)s1	0	0	34	0	0
O=C(N/C(=C\c1ccc(Br)cc1)C(=O)N1CCOCC1)c1ccc(Br)o1	0	-	0	0	0
Oc1ccccc1CN1CCCC(N2CCN(c3cccc(C(F)(F)F)c3)CC2)C1 (stereo not drawn)	0	0	0	0	0
COc1ccccc1NC(=O)Nc1ccc(-n2ccc(C(F)(F)F)n2)cc1	0	0	71	0	0
COc1ccc(-n2nc([N+](=O)[O-])c(=NCCc3ccccc3)n2O)cc1	131.2	0	0	?	0
CCNC(=O)C1(C)CCN1CCC(=O)c1ccc(C)cc1 (stereo not drawn)	0	-	-	0	-
COCc1ccc(CN2CCC(C(=O)Nc3cccc(-c4cscn4)c3)CC2)o1	0	0	32	0	0
COc1ccc(-c2noc(CN(C)S(=O)(=O)c3ccc(Cl)cc3)n2)cc1OC	0	45	0	0	0
